Growth data for 25 compounds are collected here from PubChem BioAssay (NCI).

This is part of a sample that, as a whole, favours compounds with a hit. Of some 83,000 tested, about 20% had one in any assay.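 96-well plates, one dose, 48 hours. Percent growth reported; active if below 10.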 A number with no mark means an inactive call. The source made the active and inactive calls.

This test has as its system MDA-MB-468 breast. The experiment in a line: NCI-60 one-dose screen, 48 h (100 = growth as untreated, 0 = no growth, -100 = all killed). To be noted: 10 µM unless noted.
In the case of `Cc1c(O)cc(-c2cnc(N/N=C\c3ccc(Cl)cc3)s2)c(O)c1C`, the growth is 76%.

Turning to `c1c[nH]c(CNC2CCCCC2)c1`, the growth is 141%. The value for `CCCCCCCCCNCCCCCCCCC` was 22.5%.

In the case of `CCOC1(OCC)OC(c2ccccc2)=C(C#N)C(/C=C\c2ccccc2)C1(OCC)OCC` (stereo not given), the growth is 56.7%.

Take `O=S(=O)(NCCNc1cc(-c2c(-c3cccc(O)c3)nc3sccn23)ccn1)c1ccc(C(F)(F)F)cc1`: the growth is 30.7%. With `C#CCn1c(-c2cccc(OCCCCl)c2)nc2c1c(=O)n(C)c(=O)n2C`, the growth was 71.6%. The value for `O=c1ccn(C2OC(F)(CO)C(O)C2F)c(=O)[nH]1` (stereo not given) was 126%; that for `O=C(C1=Cc2cc3ccccc3n2Cc2cnnn21)c1ccccc1` was 5.98% (active); that for `COc1ccccc1NC(=O)COc1ccc(/C=C2/Oc3cc4occc4c(OC)c3C2=O)cc1OC` was 102%. In the case of `Cc1cc(N2CCCCC2)nc(N(CCNc2ccnc3cc(Cl)ccc23)Cc2ccccn2)n1`, the growth was 3.63% (active).

With `Cc1ccc(O)c(N)c1`, the growth was 98.9%.

Regarding `CC(=O)n1cc(C=O)c2ccccc21`, the growth is 112%. The value for `CCOC(=O)c1ccc(C(=N)N)cc1` was 106%; that for `O=C1C=CC(=O)N1CCCCCCCCCCN1C(=O)C=CC1=O` was 70.9%; that for `CC(=O)N1CCN(c2ccc(OCC3CO[C@](Cn4ccnc4)(c4ccc(Cl)cc4Cl)O3)cc2)CC1` (stereo not given in full) was 26.5%. Then `COc1ccc2c(c1)OC(N)=C(C#N)C2c1cc(OC)c(OC)c(OC)c1` (stereo not given), with -20.9% (active); and `CCCCCCN1C(=O)CN=C1Nc1ccc2cc3ccc(NC4=NCC(=O)N4CCCCCC)cc3nc2c1`, with 3.94% (active); and `O=[N+]([O-])c1cccc(-c2ncc(-c3ccc(Cl)cc3Cl)[nH]2)c1`, with 47.6%. Then `COCCCOc1cc(C[C@@H](C[C@H](N)[C@@H](O)C[C@H](C(=O)NCC(C)(C)C(N)=O)C(C)C)C(C)C)ccc1OC`, with 101%; and `CCC(=C(c1ccc(OCCN2CCCCC2)cc1)c1ccc(OCCN2CCCCC2)cc1)c1ccc(Cl)cc1`, with -77% (active). For the compound `NC(=S)N/N=C/c1cc(-c2cccc(N)c2)ccn1`, the growth was -11.8% (active). The value for `C=C1CC[C@@H]2[C@](C)(COC(C)=O)[C@H](OC(C)=O)CC[C@@]2(C)[C@@H]1CC(Nc1ccc(S(=O)(=O)Nc2ncccn2)cc1)C1=CCOC1=O` (stereo not given in full) was -54% (active); that for `CNC(=O)c1cc(Oc2ccc3nc(NC(=O)Nc4ccc(Cl)cc4)sc3c2)ccn1` was 55.1%; that for `CNc1ccc(Br)cc1-c1n[nH]c(=O)[nH]c1=O` was 120%. Then `O=C(O)c1ccc(S(=O)(=O)O)cc1`, with 103%.
